Source: PubChem
mHTT CaM bind: mHTT-calmodulin interaction abrogation; P42858; AlphaScreen His-mHTT/GST-CaM binding, luminescence; inhibition, % at 15 µM; actives 3.6% (n = 190,000); AID 1671202;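 further: 0% = both proteins with DMSO and 100% = one protein alone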
Pf apPOL block: Pf-apPOL DNA polymerase inhibition; actives 0.25% (n = 210,000); AID 1794808; inhibition, % at 10 µM; Recombinant Pf-apPOL, molecular beacon fluorescence, 1.5 h
Numbers without * were called inactive; . = not tested or not shown; ! = a repeat was not active. An excerpt weighted towards active compounds, which were near 3.6% of everything screened. No stated cut-off is given here; in the data, active means inhibition above about 50%; inactive means the rest.

SMILES	mHTT CaM bind	Pf apPOL block
COc1ccc(N2CCN(CC(O)COc3ccc(C)c(C)c3)CC2)cc1 (configuration not stated)	36	0
CCC(C)NC(=O)CSc1nc2ccsc2c(=O)n1-c1ccc(Br)cc1 (configuration not stated)	3	-3
CCOc1ccc(C(=O)NCC2(O)CCCC2)cc1	0	-8
COc1ccc2[nH]cc(CCN3CC(C(=O)Nc4ccc(C)c(Cl)c4)CC3=O)c2c1 (configuration not stated)	75*	5
O=C1C2C(c3ccccc3)CC=CC2[C@H](c2cccc(Br)c2)N1Cc1ccccc1 (some centres not stated)	100*	-1
O=C1/C(=C/c2cc([N+](=O)[O-])ccc2O)Sc2ccccc21	73*	-8
CC1(c2ccc(Br)cc2)NC(=O)CS1 (configuration not stated)	85*	-6
CCc1ccc(N2N=C(C)/C(=C\c3ccc(N(C)C)cc3)C2=O)cc1	70*	-1
O=C(Nc1nc(-c2ccco2)cs1)c1ccc(-n2cccn2)nn1	56*	30
Clc1ccccc1CSc1nc(NCc2ccco2)c2ccccc2n1	19	-4
CN1C(=O)C2CCCCN2c2ccc(C(=O)NCc3ccccc3)cc21 (configuration not stated)	-7	-5
Cc1cc(C)c(-c2csc(NC(=O)c3c(F)cccc3F)n2)c(C)c1	-5	-4
Brc1ccc(CNc2ccc3c(c2)ncn3-c2ccccc2)cc1	95*	24
O=C1CC(c2cccs2)CC2=C1C(c1ccc(Cl)cc1)Nc1ccccc1N2 (configuration not stated)	33	-21
O=C(/C=C/c1ccc(-c2ccccc2)o1)c1ccco1	48	-1
C=CSc1sc(Cl)c(N2CCCCCC2)c1[N+](=O)[O-]	43	6
Cc1cc(N2C(=O)C3CCCCC3C2=O)no1 (configuration not stated)	-1	-7
O=C1NCCCC1C(=O)N1CCc2ccccc21 (configuration not stated)	1	1
Cc1c(Cl)cccc1NC(=O)CN1CCN(c2ccc(F)c(F)c2)C1=O	-8	3
CC(=O)Nc1ccc(S(=O)(=O)Nc2ccc3c(c2)OC(C)(C)O3)cc1	4	-1
Cc1ccc2[nH]cc(CCN3CC(C(=O)Nc4ccc(F)cc4)CC3=O)c2c1 (configuration not stated)	10	1
Cc1ccc(Cn2ccnc2C(=O)N2CCN(C)CC2)cc1	-2	-3
Cc1cc2c(N3CCC(C(=O)Nc4ccc(F)c(F)c4)CC3)nccc2s1	5	-2
Cc1ccc2[nH]c3c(c2c1)CCCC3NCCCOc1ccccc1 (configuration not stated)	100*	9
COc1cc(S(=O)(=O)N2CCN(c3ccc(F)cc3)CC2)c(OC)cc1Br	1	-6
SMILES	mHTT CaM bind	Pf apPOL block
O=S(=O)(O)c1ccc(-c2nnc(-c3ccccn3)nc2-c2ccc(S(=O)(=O)O)o2)o1	100*	.
Cc1ccccc1NC(=O)c1cccc(S(=O)(=O)NCc2ccccc2)c1	-9	7
Cc1cc(C)c(S(=O)(=O)Nc2ccc3oc(=O)sc3c2)cc1C	42	2
OC[C@H]1O[C@@H](n2cnc3c(NC4CCCCC4)ncnc32)[C@H](O)[C@@H]1O	.	8
O=C(NCCn1ccc2ccccc21)c1c(F)cccc1F	-2	0
CC(=O)Nc1ccc(N2C(=O)/C(=C/c3ccc(Cl)cc3)C=C2c2ccccc2)cc1	31	-1
COC(=O)C(C#N)=C(C#N)c1ccc(Br)o1	.	76*
CN(C)c1ccc(-c2nc3n(n2)C(c2ccc(F)cc2)C2=C(CCCC2=O)N3)cc1 (configuration not stated)	51*	-2
Cc1nc2c(C(=O)NCc3ccc(F)cc3)cnn2c(C)c1Cc1ccccc1	19	-7
COc1cccc(CN2CCN(C(=O)c3cccs3)CC2)c1OC	1	-4
CC(C)c1nc2c(c(=O)n1CC(=O)Nc1cccc(F)c1)CCN(Cc1ccccc1)C2	84*	-4
Cc1nc2ccc(Cl)cc2c2c(N)c3ccccc3n12	56*	-12
Cc1ccc2c(c1)C1C=CCC1C(c1ccccc1Br)N2 (configuration not stated)	77*	-8
CN1CCN(NC(=O)c2ccc(Br)cc2)CC1	-6	-5
O=C(C1CCN(c2nc3ccccc3o2)CC1)N1CCCCC1	-4	-12
Cc1ccc(C)c(NC(=O)C2CC(=O)N(CCc3c[nH]c4ccc(F)cc34)C2)c1 (configuration not stated)	22	0
N=C1NC(=O)/C(=C\c2ccccc2C(F)(F)F)S1	-10	-3
CCN(C)c1nc(-c2cccc(F)c2)c2c(N)n(-c3cc(F)ccc3F)nc2n1	54*	0
Cc1ccc(C2=NC(C(C)C)NC(c3cc(Br)ccc3O)C2)cc1 (configuration not stated)	27	-3
CCn1cc2c3c(cccc31)CN(C(=O)c1ccccc1F)CC2	56*	-3
COc1ccc(C)cc1NC(=O)N1CCc2c(nc[nH]c2=O)C1	0	-7
Cc1oc2ccn(C)c(=O)c2c1C(=O)NCc1ccc(F)cc1Cl	-2	4
CCCN(CCC)Cc1c(O)ccc2c1OC(=Cc1cc(OC)c(OC)c(OC)c1)C2=O	15	-15
CCC1=NN(C(=O)c2ccccc2)C(O)(c2ccc(Br)cc2)C1 (configuration not stated)	33	-2
COc1ccc([N+](=O)[O-])cc1NC(=O)C1CC(=O)NC(=N)S1 (configuration not stated)	1	59*
SMILES	mHTT CaM bind	Pf apPOL block
Cc1cccc(Nc2nc(CC(=O)NCc3ccccc3OC(F)(F)F)cs2)n1	10	-10
C[C@@H]1COc2cccc(N3CCCCC3)c2S(=O)(=O)N1	-7	-4
Cc1ccc(C)c(NC(=O)N2CC3CCCN3c3ccccc32)c1 (configuration not stated)	47	-5
Cc1ccc(C)c(C2CC(c3ccc(F)cc3)=NN2C(=O)CN2CCOCC2)c1 (configuration not stated)	50*	2
COc1ccc(NS(=O)(=O)c2ccc(NS(=O)(=O)c3ccc(OC)cc3)cc2)cc1	4	-6
COc1cc(OC)c(OC)cc1/C=C1\Cc2ccccc2C1=O	0	-5
O=c1c(-c2ccccc2)c1-c1ccccc1	.	-14
CC(C)(C)C1CCC2(CC1)NC(=O)N(CC(=O)Nc1ccccc1Cl)C2=O (configuration not stated)	2	-4
Cn1c(CN2CCN(C(=O)c3ccc([N+](=O)[O-])o3)CC2)nc2ccccc21	-5	53*
Cc1ccc2c(S(=O)(=O)O)ccc(O)c2n1	24	0
O=C(C1Cc2cc(C(F)(F)F)ccc2N2CCSCC12)N1CCOCC1 (configuration not stated)	83*	-5
COc1cccc(N2C(=O)NC3CC2(C)Oc2ccc(Cl)cc23)c1 (configuration not stated)	31	15
Cc1ccc(CC(=O)Nc2nnc(C3CC(=O)N(c4ccc(F)cc4)C3)o2)cc1 (configuration not stated)	0	-8
Cc1c(C(=O)NN2CCN(C)CC2)cccc1[N+](=O)[O-]	-4	0
CC1(C)CC(=O)C2=C(C1)N=C1c3ccccc3C(=O)C1C2c1cc([N+](=O)[O-])ccc1O (configuration not stated)	53*	-6
